The panel holds about 83,000 compounds, 20% with a hit somewhere; the sample as a whole holds those more often.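 Values shown are percent growth following 48 h exposure of cells in 96-well plates to a single concentration of compound; below 10 was considered active.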 The source made the active and inactive calls.
Each compound was assayed on MDA-MB-231 breast (assay: NCI-60 one-dose screen, 48 h (100 = growth as untreated, 0 = no growth, -100 = all killed)). Details: 10 µM unless noted.
With `O=C1CC(c2ccc(O)c(O)c2)Oc2cc(O)c([C@@H]3O[C@H](CO)[C@@H](O)[C@H](O)[C@H]3O)c(O)c21` (some centres undefined) the growth was 101% (inactive). For `O=C(NCc1ccccc1)c1ccc2c(c1)NC(=O)[C@@H]1CCCN21`, the growth was 103% (inactive). With `CCc1ccc(OCc2ccccc2C(=O)Nc2ccc3nc(C)cc(N)c3c2)cc1` the growth was -82.4% (active). `CSc1cccc(NC(=O)Nc2nc3c(C)cccc3s2)c1` was tested, and the growth was 116% (inactive). In the case of `COC(=O)[C@]1(C)CCC[C@]2(C)[C@H]3C[C@H]4C(C(C)C)=C[C@]3(CC[C@H]21)[C@@H]1C(=O)N(CCC#N)C(=O)[C@@H]14`, the growth is reported as 89.5% (inactive). For `CC1=C(CCCOC(=O)NCCCl)C2=C(C)C3(CC3)[C@@](C)(O)C(=O)C2=C1`, the growth was 44.8% (inactive). `COc1ccc2[nH]c(-c3ccccc3)c(C=C(C#N)C#N)c2c1` was tested, and the growth was 57.9% (inactive). For `Cc1nn(-c2ccc(-c3ccc(OC(F)(F)F)cc3)cc2)c2nc(-c3ccccc3)nc(N)c12`, the growth was 85.1% (inactive). In the case of `O=S(=O)(O)c1ccc(N=NSc2ccc3ccccc3c2)cc1`, the growth is reported as 102% (inactive). In the case of `O=c1c2ccccc2n(CC(O)CN2CCCC2)c2c(Br)cccc12` (centres undefined), the growth is reported as 129% (inactive). With `CS(=O)(=O)O[C@@H]1C(=O)N(c2cc3c4ccccc4ccc3c3ccccc23)[C@H]1c1ccc(F)cn1` the growth was 50.1% (inactive). With `CC(C)(C)c1nn(-c2ccccc2)c2c1COCN2Cc1ccc(Cl)cc1` the growth was 95.1% (inactive). With `Cc1cc(NC(=O)CNc2nc(Oc3ccc(F)cc3)nc(-c3ccc(F)cc3)n2)ccc1Cl` the growth was 106% (inactive). In the case of `CC(=O)c1cc2c(N)c(C(=O)Nc3ccccn3)sc2nc1C`, the growth is reported as 87.1% (inactive). `CCOC(=O)c1sc(/N=C2\NC(=O)/C(=C/c3ccc(N4CCN(C)CC4)cc3)S2)nc1C` was tested, and the growth was 112% (inactive). `O=C(/C(=C/c1ccc([N+](=O)[O-])cc1)SCc1ccc(F)cc1)c1ccc(Cl)cc1` was tested, and the growth was 58.7% (inactive). `Cc1cnc(-c2ccc(-c3ccc(NC(=O)Nc4c(F)cc(F)cc4F)cc3F)c3c2C(=O)NC3)[nH]1` was tested, and the growth was 36.5% (inactive). With `COc1ccc(Nc2cc(NC(=O)CNc3cc(OC)c(Cl)c(OC)c3Cl)ncn2)cc1` the growth was 69.4% (inactive). For `Nc1n[nH]c2cccc(C#Cc3cccc(NC(=O)c4cc(N5CCOCC5)cc(C(F)(F)F)c4)c3)c12`, the growth was 30% (inactive). With `CC(C)(C)CC(C)(C)Cc1ccc(OCCOCC[N+](C)(C)Cc2ccccc2)cc1` the growth was -26.7% (active). In the case of `CCOCc1cc(C(C)(C)C)ccc1O`, the growth is reported as 105% (inactive). `C=C1C(=O)O[C@H]2[C@H]1CC/C(COC(=O)Nc1nc3ccccc3[nH]1)=C\CC[C@@]1(C)O[C@@H]21` was tested, and the growth was 66.1% (inactive). In the case of `C=C(C)[C@@H]1CC[C@]2(C(=O)n3ccnc3)CC[C@]3(C)[C@H](CC[C@@H]4[C@@]5(C)CCCNC(C)(C)[C@@H]5CC[C@]43C)[C@@H]12`, the growth is reported as 20.5% (inactive). In the case of `C=C(C)[C@@H]1CC[C@]2(C(=O)O)CC[C@]3(C)[C@H](CC[C@@H]4[C@@]5(C)C[C@@H](CC#Cc6ccccc6C)C(=O)C(C)(C)[C@@H]5CC[C@]43C)[C@@H]12`, the growth is reported as 48.2% (inactive). For `Clc1ccc2c(NCCCNC3CCCCC3)ccnc2c1`, the growth was 94.1% (inactive). In the case of `CN(C)C(CNc1oc(-c2cccc3ccccc23)nc1C#N)c1ccco1` (centres undefined), the growth is reported as 107% (inactive). With `c1cc(CNC23CC4CC(CC(C4)C2)C3)cc(C[N+](Cc2cccc(CNC34CC5CC(CC(C5)C3)C4)c2)(Cc2cccc(CNC34CC5CC(CC(C5)C3)C4)c2)Cc2cccc(CNC34CC5CC(CC(C5)C3)C4)c2)c1` (centres undefined) the growth was 16.7% [42 µM] (inactive). With `O=C1CCc2ccccc2N1` the growth was 110% (inactive). `Cc1cnc(SCc2ccc(Cl)cc2Cl)nc1Nc1ccc(Cl)c(Cl)c1` was tested, and the growth was 88.3% (inactive). `COc1cc(C2=NN(C(C)=O)C(c3cccc(Nc4ccnc5cc(C(F)(F)F)ccc45)c3)C2)cc(OC)c1OC` (centres undefined) was tested, and the growth was 66.1% (inactive). In the case of `CCOC(=O)c1c(-c2ccc(O)cc2)c(C#N)c2c(C#N)c(N)nn2c1N`, the growth is reported as 67% (inactive). For `CN(C)CCCn1c2c(c3cc(-c4ccco4)ccc3c1=O)C(=O)c1ccccc1-2`, the growth was 53.3% (inactive). For `Nc1cc(N)c(S(=O)(=O)O)cc1N=Nc1cc([N+](=O)[O-])ccc1O`, the growth was 103% (inactive). In the case of `COc1cc(/C=N/Nc2nc(-c3ccc(F)cc3)c(C#N)c(N3CCOCC3)n2)ccc1O`, the growth is reported as 99.8% (inactive).

Source: PubChem BioAssay (NCI)
